# Read-outs that look alike come from different tables or passages of the source. Among all 13,000 compounds or so, about 3,200 (25%) showed an effect of 50% or more. The list shows a part of the results.
# Tested on: P. falciparum stage V gametocytes
# Set-up: BacTiter-Glo ATP luminescence viability of purified stage V gametocytes in 384-well plates, per cent inhibition versus DMSO
# Conditions: 48 h, 5 µM, inhibitor
Compound,% Inhibition [%],% Inhibition (% Inhibition) [%]
Cc1cc(N2CCCC2)nc(Nc2ccc(NC(=O)COc3ccccc3)cc2)n1 [TCMDC-124969],-41.99,
O=C(/C=C/c1ccc(Cl)c(Cl)c1)NCCCCCN1CCC(CCNC(=O)C2(c3ccc(Cl)cc3)CC2)CC1 [TCMDC-140000],67.34,
Oc1cccc(-c2nc3cc(C4=NC5CCCCC5N4)ccc3[nH]2)c1 (stereo not drawn) [TCMDC-138108],,-4.911
COc1cccc(CNc2noc(-c3c(-c4ccccc4)noc3C)n2)c1OC [TCMDC-134204],10.03,
Cc1cc(N2CCCC2)nc(Nc2ccc(NC(=O)C(C)Oc3ccccc3)cc2)n1 (stereo not drawn) [TCMDC-124968],18.82,
CC(C)C[C@H](NC(=O)c1cc2ccccc2s1)C(=O)N[C@H]1CCN(Cc2ccc(OC[C@@H]3CCCN3C)c3ccccc23)C1 [TCMDC-140290],74.51,
CC(C)CCNC(=O)C1Cc2c([nH]c3cc(Br)ccc23)C2(CCN(CCc3ccccc3)CC2)N1 (stereo not drawn) [TCMDC-141259],-3.364,
Nc1nc(F)nc2nc[nH]c12 [TCMDC-124283],4.967,
C[C@@H](N=C(Nc1ccc(C#N)cc1O)Nc1ccccc1Cl)c1ccc(Br)cc1 [TCMDC-140257],-91.02,
CCOC(=O)c1c(-c2ccccc2)[nH]c2c(sc3ccccc32)c1=O [TCMDC-131540],7.736,
COc1ccccc1CCNC(=O)c1cnc(N2CCN(c3ccncc3)CC2)c(Cl)c1 [TCMDC-134595],89.83,
O=C(Nc1cccc(C(F)(F)F)c1)N1CCOC(CCN2CCC(c3ccccc3)CC2)(c2ccc(Cl)c(Cl)c2)C1 (stereo not drawn) [TCMDC-135345],-74.75,
Cc1cc2ncn(-c3ccnc(N4CCN(CCCN5CCCC5)CC4)n3)c2cc1C [TCMDC-136311],9.256,
O=C(NC1CCC(CCN2CCc3ccc(-c4cnccn4)cc3CC2)CC1)c1cccc(-n2cccn2)c1 (stereo not drawn) [TCMDC-140329],67.17,
CCn1ccc2c3c(N)nc(N)nc3ccc21 [TCMDC-139864],0.4857,
CCOC(=O)CN(c1ccc(Br)cc1OCCOc1cc(Br)ccc1N(CC(=O)OCC)C(C)C(=O)OCC)C(C)C(=O)OCC (stereo not drawn) [TCMDC-132003],102,
CCC(C)CN1CCN(c2ccc(NC(=O)c3cccs3)cc2)C(C)C1 (stereo not drawn) [TCMDC-134996],6.92,
COc1cc2c(C3CCN(CC4CCN(C(=O)/C=C/c5ccc(Cl)c(Cl)c5)CC4)CC3)c[nH]c2cn1 [TCMDC-140246],-34.41,
CC(=O)Nc1cccc(CNc2cc(C)nc(Nc3ccc(C)cc3)n2)c1 [TCMDC-133461],27.64,
COc1ccc(-c2nnc(Sc3ccc(C#N)c([N+](=O)[O-])c3)n2CCC(C)C)cc1 [TCMDC-135601],7.84,
CC1(C)N=C(N)N=C(N)N1OCCOc1cccc(C(F)(F)F)c1 [TCMDC-131615],4.099,
CN(C)CCOc1ccc(-c2cc(-c3ccc(Cl)c(O)c3)c(-c3ccncc3)[nH]2)cc1 [TCMDC-141255],-84.18,
COc1ccc(C(F)(F)F)cc1N1CCN(CCCCNC(=O)c2ccc(NC(=O)c3ccc(Cl)cc3)cc2)CC1 [TCMDC-138258],-21.85,
O=C(Nc1ccccc1Br)N[C@@H]1CCN(c2ccnc3ccccc23)C1 [TCMDC-141572],52.9,

Compound,% Inhibition [%],% Inhibition (% Inhibition) [%]
C=CCN1C(=O)C(C(C)=O)=C(O)C1c1ccccc1 (stereo not drawn) [TCMDC-131675],0.4612,
CN(C)c1ccc(NC(=O)Nc2ccnc3ccc(Br)cc23)cc1 [TCMDC-139326],-66.68,
COc1cc2cc(C(=O)Nc3ccccc3)c(N)nc2cc1OC [TCMDC-123992],12.69,
Nc1nc(N)c2c(Cc3ccccc3)cccc2n1 [TCMDC-137764],-5.935,
Cc1cc(NC(=O)NCCN2CCC(NC(=O)c3ccc(C(F)(F)F)cc3)CC2)c2ccccc2n1 [TCMDC-136174],-43.73,
COCCOc1ccc(C(F)(F)F)cc1NC(=O)Cc1c(F)cccc1Cl [TCMDC-125025],-70.46,
CN(C)[C@@H]1C(=O)C(C(N)=O)=C(O)[C@@]2(O)C(=O)C3=C(O)c4c(O)ccc(C#Cc5ccccn5)c4C[C@H]3C[C@@H]12 [TCMDC-138642],7.454,
Cc1ccc(C(=O)Nc2ccc(Nc3ccnc4cc(-c5nccs5)ccc34)cc2O)cc1 [TCMDC-138298],75.39,
COc1ccccc1C1CCN(C2CCC(NC(=O)/C=C/c3cc(F)cc(F)c3)CC2)CC1 (stereo not drawn) [TCMDC-133492],-91.94,
CCCCCOc1ccc(NC2=CC(=O)C(=O)c3ccccc32)cc1 [TCMDC-125724],-1.294,
O=C(/C=C/c1ccc(Cl)c(Cl)c1)NCCCCCN1CCC(NC(=O)Nc2ccc(C(F)(F)F)cc2)C1 (stereo not drawn) [TCMDC-139527],-24.61,
CC1=C(C(=O)Nc2cc3cn[nH]c3cc2F)C(c2cccc(NS(C)(=O)=O)c2)CC(=O)N1 (stereo not drawn) [TCMDC-136177],35.05,
COc1ccc(-c2ccc(NC(=O)c3ccc(F)cc3)cc2)cc1CN1CCCN(C)CC1 [TCMDC-132514],15.06,
Cn1cnc(CCNC(=O)c2ccc(-c3cccc(-c4nc5cc(C(F)(F)F)ccc5[nH]4)c3)cc2)c1 [TCMDC-132493],1.105,
CCNc1cc(C(=O)N[C@@H](Cc2ccc(F)c(F)c2)[C@H](O)CNCc2cccc(OC)c2)cc(N2CCCCS2(=O)=O)c1 [TCMDC-135059],-18.05,
O=C(Nc1ccc(Cn2ncc(N3CCCNCC3)c(Cl)c2=O)cc1)Nc1cc(F)cc(C(F)(F)F)c1 [TCMDC-133317],-20.94,
O=C(CCNc1ccnc(NCC2CCCCC2)n1)Nc1ccccc1 [TCMDC-134707],16.22,
COc1ccc2nccc([C@@H](O)CN3CCC(NC(=O)c4ccc(Cl)c(OC)c4)CC3)c2c1 [TCMDC-141113],-17.86,
COc1ccc(C2c3ccccc3-c3nc(N)nc(N)c3C2C)cc1 (stereo not drawn) [TCMDC-137992],31.51,
Cc1cc(C(F)(F)F)n2nc(C(=O)N(Cc3cncn3Cc3ccccc3F)CC3CC3)cc2n1 [TCMDC-132463],-10.43,
CC[C@H]1CN2CC[C@@H]1C[C@@H]2[C@@H](O)c1cc(-c2ccc(F)cc2)nc2ccc(OC)cc12 [TCMDC-141379],96.07,
N#Cc1ccc2c(c1)CCN(CCC1CCC(NC(=O)/C=C/c3ccc(F)c4ccccc34)CC1)CC2 (stereo not drawn) [TCMDC-139664],-16.56,
Cc1cccc2[nH]c(-c3cccc(-c4ccc(CNCc5ccccc5)cc4)c3)nc12 [TCMDC-132710],64.93,
COc1cc(NC(=O)N2CCc3ccc(OCCN4CCCCC4)cc32)cc(C(F)(F)F)c1 [TCMDC-140249],14.65,
